Shown are actives, neighbours in structure and some others; about 19% of the full set was active somewhere.
Lassa entry inh – blocks Lassa virus binding to or entry into cells; Lassa virus pseudotype entry inhibition, cell reporter; AID 540256; 300,000 tested, 1.2% active; Potency, µM (titrated, usually from 37.9 µM), without a hit: at the highest dose activity change, negative = inhibition, usual class: inhibitors; calls by dose curve; tested in HEK293 cells; also: potency is read from the fitted curve at half-maximal effect; % is scaled to controls: 0 for no effect and ±100 for the full control effect; nearly all actives have a fitted effect of over 50% in size
Cycloheximide cs – affects cycloheximide protein synthesis inhibition readout, counter-screen; cell reporter, cycloheximide protein synthesis inhibition counterscreen; max response, %; 300,000 tested, 12% active; AID 2314; in the data active = max response mostly above about 13%, no sharp cut-off; inactive = mostly below about 14%; also: read at 38.3 µM for the half of the compounds with a filed dose; 0% is about no effect
Pf growth 96h – P. falciparum growth inhibition at 96 hour, primary screen for plastid delayed-death inhibitors; Potency, µM (top dose mostly 28.7 µM), without a hit: at the highest dose activity change, negative = inhibition, usual class: inhibitors; AID 504834; 320,000 tested, 6.9% active; P. falciparum luciferase reporter growth, 96 h; also: potency is read from the fitted curve at half-maximal effect; % is scaled to controls: 0 for no effect and ±100 for the full control effect
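Plates of compound plus infected erythrocytes (2% hematocrit, 0.05% parasitemia final) incubate 96 hours, 37 C, 5% CO2. Detection reagent added; reduced luminescence from the parasites' luciferase reporter flags inhibition.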
Pf growth 48h – inhibits P. falciparum growth in the first generation, 48 h. P. falciparum luciferase growth in erythrocytes, 48 h. Potency, µM (top dose mostly 28.7 µM), inactives show top-dose activity change, negative = inhibition, most hits filed as inhibitors. 310,000 tested, 5.9% active. AID 504832; also: potency is read from the fitted curve at half-maximal effect; % is scaled to controls: 0 for no effect and ±100 for the full control effect
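A one-generation exposure of luciferase-tagged malaria parasites in RPMI 1640/Albumax erythrocyte culture, 37 C and 5% CO2. Inhibition is inferred from decreased luminescence after adding detection reagent.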
MARV entry inh – Marburg virus entry inhibition; Marburg virus pseudotyped entry inhibition, cell reporter; Potency, µM (doses to about 37.8 µM), inactives show top-dose activity change, negative = inhibition, usual class: inhibitors; 300,000 tested, 1.8% active; AID 540276; calls by dose curve; tested in HEK293 cells; also: potency is read from the fitted curve at half-maximal effect; % is scaled to controls: 0 for no effect and ±100 for the full control effect
Shiga toxin inh – inhibitors of Shiga toxin in Vero cells | Vero cells, Shiga toxin protein synthesis inhibition reporter | inhibition, % at 38.7 µM | 290,000 tested, 9.2% active; in the data active = inhibition mostly above about 28%, no sharp cut-off; inactive = mostly below about 43%; also: 0% is about no effect
An asterisk follows results filed as active; [ ] = remark or other dose. Unless noted, calls follow the shape of the dose curve; as a rule, active = well fitted inhibition curve with a large enough effect; inconclusive = small, poorly fitted or top-dose-only effect, or another doubt; inactive = no such curve, though single readings can be large or run the other way.

Results for Cc1ccc(NC(=O)CN2CCOCC2)cc1S(=O)(=O)N1CCCCC1 ?
Lassa entry inh: inconclusive; MARV entry inh: -18%

Results for COc1ccc(-c2c(-c3cc(OC)cc(OC)c3)n(C)c3ccc(-c4ccc(OC)cc4F)cc23)cc1 ?
Pf growth 96h: inconclusive; Pf growth 48h: 19%

Results for COc1ccc(C(=O)Cn2c(=N)n(C)c3ccccc32)cc1 ?
Lassa entry inh: inconclusive; Cycloheximide cs: 60*; Pf growth 96h: -7%; Pf growth 48h: 215%; MARV entry inh: inconclusive; Shiga toxin inh: 85*

What do the screens show for `O=C(N/N=C/c1cccc2ccccc12)c1cc(C2CC2)[nH]n1`?
Cycloheximide cs: 22*; Pf growth 96h: -16%; Pf growth 48h: -5%; Shiga toxin inh: 75*

What do the screens show for `O=C(CSc1ncn[nH]1)c1ccco1`?
Lassa entry inh: 6%; Cycloheximide cs: -4; Pf growth 96h: -28%; Pf growth 48h: 1%; MARV entry inh: 5%; Shiga toxin inh: -7

How did CC(C)c1nc2ccc(C(=O)NCc3ccc(F)cc3)cc2o1 do in these assays?
Lassa entry inh: -2%[46.1 µM]

What do the screens show for `CN(C)S(=O)(=O)c1ccc(N2CCCC2)c(C(=O)NCC2COc3ccccc3O2)c1` (stereo not drawn)?
Lassa entry inh: -6%[46.1 µM]; Pf growth 96h: -23%; Pf growth 48h: inconclusive; MARV entry inh: -20%

Results for CCCC[C@@H](CNC)NC[C@H](Cc1ccc(O)cc1)NCCc1ccc(OCC)cc1 ?
Cycloheximide cs: -4; Pf growth 96h: 0.93µM*; Pf growth 48h: 2.6µM*; Shiga toxin inh: 1

How did O=C(CCN1C(=O)/C(=C/c2cccs2)SC1=S)Nc1cccc(O)c1 do in these assays?
Lassa entry inh: inconclusive; Cycloheximide cs: 4; Pf growth 96h: 3%; Pf growth 48h: 3%; MARV entry inh: inconclusive; Shiga toxin inh: 5

Results for CCOc1ccc(C(=O)Nc2ccc(-c3cc4ccccc4oc3=O)cc2)cc1Br ?
Lassa entry inh: 11%[46.1 µM]

Results for CC(C)(C)c1cnnn1-c1ccc(-c2csc(N)n2)cc1 ?
Lassa entry inh: 15%; Cycloheximide cs: 21; Pf growth 96h: -4%; Pf growth 48h: inconclusive; MARV entry inh: 3%; Shiga toxin inh: 18

How did CCCCCCn1c(=O)c(C(=O)Nc2nnc(C)s2)c(O)c2ccccc21 do in these assays?
Cycloheximide cs: -2; Pf growth 96h: -29%; Pf growth 48h: 5%; Shiga toxin inh: -17

Results for C/C(=N\NC(=O)c1ccn(C)n1)c1ccc(NC(=O)c2cccc(F)c2)cc1 ?
Lassa entry inh: -22%[46.1 µM]; Cycloheximide cs: 58*; Pf growth 96h: 112%; Pf growth 48h: 62%; MARV entry inh: inconclusive; Shiga toxin inh: 170*

What do the screens show for `CC(=O)Nc1ccc(/C(C)=N/Nc2nc(N3CCOCC3)nc(N3CCOCC3)n2)cc1`?
Lassa entry inh: 11%; Cycloheximide cs: -3; Pf growth 96h: 9%; Pf growth 48h: 1%; MARV entry inh: inconclusive; Shiga toxin inh: 41

How did CCn1cc(C(=O)Nc2ccc(C)cc2C)c(=O)c2ccc(C)nc21 do in these assays?
Cycloheximide cs: -1; Pf growth 96h: 12%; Pf growth 48h: 16%; Shiga toxin inh: -21

What do the screens show for `COC(=O)/C(C#N)=C/c1c(N2CCN(c3ccccc3)CC2)nc2ccccn2c1=O`?
Lassa entry inh: 18%[46.1 µM]; Cycloheximide cs: 21; Pf growth 96h: inconclusive; Pf growth 48h: inconclusive; MARV entry inh: -29%[46.1 µM]; Shiga toxin inh: 23

Results for Cc1ccc(NC(=O)c2ccc3c(c2)C(=O)N(CC2CCCO2)C3=O)cc1C (stereo not drawn) ?
Lassa entry inh: 16%[46.1 µM]; Cycloheximide cs: 45*; Pf growth 96h: -29%; Pf growth 48h: 35%; MARV entry inh: -2%[46.1 µM]; Shiga toxin inh: 67*

Results for COc1ccc(-c2noc(-c3ccc(Br)o3)n2)cc1OC ?
Lassa entry inh: inconclusive; Cycloheximide cs: 10; Pf growth 48h: 50%; MARV entry inh: 2%; Shiga toxin inh: 6

Results for O=C(N/N=C/c1cc(Br)ccc1O)C(=O)Nc1ccccc1OC(F)(F)C(F)F ?
Lassa entry inh: inconclusive; Cycloheximide cs: -1; Pf growth 96h: 2.9µM*; Pf growth 48h: inconclusive; MARV entry inh: inconclusive; Shiga toxin inh: -21

What do the screens show for `N#CC(c1ccc(Cl)cc1)c1ncc(C(F)(F)F)cc1Cl` (stereo not drawn)?
Lassa entry inh: 3%; Cycloheximide cs: 14; Pf growth 96h: 18%; Pf growth 48h: -12%; MARV entry inh: 24%; Shiga toxin inh: 11

Results for COc1ccc2oc(=O)c(C(=O)NCC3CCCO3)cc2c1 (stereo not drawn) ?
Lassa entry inh: 4%; Cycloheximide cs: 29*; Pf growth 96h: -8%; MARV entry inh: 0%; Shiga toxin inh: 45

What do the screens show for `O=C(NCc1ccc(F)cc1)c1cc(-c2cccs2)on1`?
Lassa entry inh: inconclusive; Cycloheximide cs: 26*; Pf growth 96h: inconclusive; Pf growth 48h: 38%; MARV entry inh: -7%; Shiga toxin inh: 25

What do the screens show for `CN1CCN(CCCNC(=O)c2ccc(CS(=O)(=O)c3ccc(Br)cc3)o2)CC1`?
Cycloheximide cs: -3; Pf growth 96h: 8.3µM*; MARV entry inh: -1%; Shiga toxin inh: 12

What do the screens show for `C/C(CC(=O)Nc1ccc(Cl)cn1)=N\NC(=O)Cc1cccs1`?
Lassa entry inh: 3%; Cycloheximide cs: 13*; Pf growth 96h: 20%; Pf growth 48h: 17%; MARV entry inh: 8%; Shiga toxin inh: 26

What do the screens show for `Cc1ccc[n+](CC(=O)Nc2cc(C(F)(F)F)ccc2N2CCOCC2)c1`?
Lassa entry inh: -3%[46.1 µM]; Cycloheximide cs: -1; Pf growth 96h: inconclusive; Pf growth 48h: 2.1µM*; MARV entry inh: 8%[46.1 µM]; Shiga toxin inh: -4

How did O=C(Cc1ccccc1)N/N=C/c1ccccn1 do in these assays?
Lassa entry inh: 5%; MARV entry inh: 15%

Results for CCOc1ccc(C(c2c(NC(=O)c3ccco3)sc(C)c2C)N2CCOCC2)cc1 (stereo not drawn) ?
Pf growth 96h: 13µM*; Pf growth 48h: 5.2µM*

What do the screens show for `COc1ccc(C(C)=O)cc1CSc1nnc(Nc2ccccc2)s1`?
Lassa entry inh: inconclusive; Cycloheximide cs: -5; Pf growth 96h: 6.6µM*; Pf growth 48h: inconclusive; MARV entry inh: 18µM*; Shiga toxin inh: -6

Results for O=C(NCCc1ccccc1)c1ccc(CS(=O)(=O)c2ccc(Br)cc2)o1 ?
Lassa entry inh: -17%[46.1 µM]; Cycloheximide cs: 13; Pf growth 96h: 4.1µM*; Pf growth 48h: -7%; MARV entry inh: -5%[46.1 µM]; Shiga toxin inh: -3
